G9a inh = blocks human histone lysine methyltransferase G9a | Q96KQ7 | G9a H3K9 monomethylation, AlphaScreen, 2 h | Potency, µM (series often up to 102 µM), inactives show at the highest dose activity, negative = inhibition, most hits filed as inhibitors | 8.8% of 350,000 active | AID 504332; note: % is set by controls: 0 for no effect and ±100 for the full control effect; nearly all actives have a fitted effect of over 75% in size
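G9a (20 nM) preincubated 15 min RT with compounds, then 500 nM biotinylated H3K9 peptide and 20 uM SAM added; 2 h RT reaction. Monomethyl-H3K9 product detected by AlphaScreen with anti-H3K9me1 antibody, streptavidin donor and anti-rabbit IgG acceptor beads.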
GLS inh = glutaminase GLS (human) inhibition; O94925; GLS enzymatic activity, qHTS titration; Potency, µM (top dose mostly 45.5 µM), without a hit: at the top dose activity change, negative = inhibition, most hits filed as inhibitors; 0.21% of 410,000 active; AID 624170; note: % is set by controls: 0 for no effect and ±100 for the full control effect
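hKGA; 45 mM KH2PO4 pH 8.2 + 0.02% Tween-20; cpd via pin tool; 1 mM Gln soln; GluOx/HRP/Amplex Red; RT 30 min; fluor. t0 & final.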
HP1b chromo inh = HP1-beta chromodomain-methylated histone interaction inhibition; P83916; AlphaScreen HP1-beta / biotin-H3K9me3 peptide binding; Potency, µM (doses to about 114 µM), for inactives: at the top dose activity change, negative = inhibition, hits mostly inhibitors; 0.56% of 390,000 active; AID 540317; note: nearly all actives have a fitted effect of over 70% in size
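Compound inhibition of the preformed complex between 50 nM HP1-beta and 50 nM biotinylated H3K9me3 peptide was read by AlphaScreen. Buffer was PBS pH 7.4 with 0.01% Tween-20. Incubations ran 30 min at room temperature, with 10 ug/mL donor/acceptor beads.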
BAZ2B block = BAZ2B (human) inhibition; Q9UIF8; AlphaScreen BAZ2B-H3K14Ac peptide displacement; Potency, µM (top dose mostly 114 µM), for the others: at the top dose activity change, negative = inhibition, most hits filed as inhibitors; 4.4% of 360,000 active; note: % is set by controls: 0 for no effect and ±100 for the full control effect; nearly all actives have a fitted effect of over 60% in size
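AlphaScreen luminescence quantifies BAZ2B engagement of H3K14Ac peptide; the protein and biotinylated peptide are both at 50 nM final, buffer PBS pH 7.4 with 0.01% Tween-20, all steps at room temperature.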
JMJD2A Tudor inh = JMJD2A Tudor domain (human) inhibition; O75164; AlphaScreen JMJD2A-Tudor / H3K4me3 peptide binding; Potency, µM (doses to about 114 µM), for the others: at the top dose activity change, negative = inhibition, usual class: inhibitors; 4.4% of 390,000 active; note: % is set by controls: 0 for no effect and ±100 for the full control effect; nearly all actives have a fitted effect of over 50% in size
Target sequence (O75164 whole entry, looked up, the tested form may be a part): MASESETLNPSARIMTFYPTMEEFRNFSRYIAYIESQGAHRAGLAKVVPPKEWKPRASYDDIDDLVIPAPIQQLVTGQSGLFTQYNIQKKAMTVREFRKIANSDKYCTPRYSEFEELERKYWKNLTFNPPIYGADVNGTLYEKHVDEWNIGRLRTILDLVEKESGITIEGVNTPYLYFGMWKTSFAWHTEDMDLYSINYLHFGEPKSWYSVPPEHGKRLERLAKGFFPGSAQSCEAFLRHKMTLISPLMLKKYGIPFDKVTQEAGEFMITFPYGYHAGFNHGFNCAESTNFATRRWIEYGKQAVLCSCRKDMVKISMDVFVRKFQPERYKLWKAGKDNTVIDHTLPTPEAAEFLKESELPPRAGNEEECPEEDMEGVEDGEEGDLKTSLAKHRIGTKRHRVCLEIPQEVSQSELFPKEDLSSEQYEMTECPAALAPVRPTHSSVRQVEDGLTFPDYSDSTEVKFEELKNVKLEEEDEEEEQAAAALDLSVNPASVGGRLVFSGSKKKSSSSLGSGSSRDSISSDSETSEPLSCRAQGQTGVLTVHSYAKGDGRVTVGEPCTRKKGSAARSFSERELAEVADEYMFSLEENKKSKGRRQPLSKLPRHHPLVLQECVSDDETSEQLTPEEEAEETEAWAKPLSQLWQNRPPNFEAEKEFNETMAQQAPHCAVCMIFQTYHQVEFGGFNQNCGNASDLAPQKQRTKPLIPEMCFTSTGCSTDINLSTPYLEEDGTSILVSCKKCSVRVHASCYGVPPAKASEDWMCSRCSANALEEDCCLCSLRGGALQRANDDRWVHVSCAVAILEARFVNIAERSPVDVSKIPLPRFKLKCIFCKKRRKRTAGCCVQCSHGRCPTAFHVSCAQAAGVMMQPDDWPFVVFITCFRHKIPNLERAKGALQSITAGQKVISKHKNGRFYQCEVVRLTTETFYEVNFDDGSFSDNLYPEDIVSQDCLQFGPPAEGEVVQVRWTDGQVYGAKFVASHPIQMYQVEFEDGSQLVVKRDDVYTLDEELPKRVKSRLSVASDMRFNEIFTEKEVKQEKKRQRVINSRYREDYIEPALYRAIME
An asterisk follows results filed as active; u = inconclusive; x = no result shown; ! = not active in a repeat; [ ] = another dose, or the depositor's remark. Compounds with a hit are over-represented: about 10% of the library has one in this group of screens. Calls come from the whole dose curve; as a rule, active = well fitted curve in the direction sought with a large enough effect; inconclusive = small, poorly fitted or top-dose-only effect, or another doubt; inactive = no such curve, though single readings can be large; an effect the other way counts as inactive or inconclusive. Potency is the fitted concentration of half-maximal effect.

SMILES	G9a inh	GLS inh	HP1b chromo inh	BAZ2B block	JMJD2A Tudor inh
C=CCc1ccccc1OCC(O)CN1CCN(c2ccccc2F)CC1 (stereo unspecified)	u	7%	23%	-9%	-24%
Cn1cnc([N+](=O)[O-])c1Sc1ncccc1N	3.5µM*	5%	65%	9%	4%
COC(=O)CCC(=O)OC1(C)C(=O)C2=CN(c3ccc(OC)cc3)C(c3ccc(OC)cc3)=CC2=C(Br)C1=O (stereo unspecified)	x	-2%	u	x	40µM*
CC1OC(C(C)(C)C)CC2=C1C(=O)OC(C)(C)O2 (stereo unspecified)	x	-11%	x	x	x
COc1ccc(-n2cnc3sccc3c2=O)cc1	-3%	7%	-6%	0%	-17%
CN(CC(=O)Nc1ccccc1Cl)C(=O)COC(=O)CSc1ccc(Cl)cc1	-14%[59 µM]	0%	36%	-4%	-17%
C[C@H](CO)N1C[C@H](C)[C@@H](CN(C)C(=O)c2cc(-c3ccccc3)on2)OCc2cn(nn2)CCCC1=O	x	5%	x	x	x
COc1ccc(C)cc1NC(=O)N1CCCc2ccccc21	59%	9%	69%	36%	10%
O=C(/C=C/c1ccc2ccccc2c1)c1ccoc1	2%	0%	20%	10%	-12%
c1n[nH]c(NC2=NCCC2)n1	1%	-1%	74%	14µM*	45µM*
CC(C)NC(=O)c1sc(=S)n2c1[nH]c(=O)c1ccc(C(=O)NCCc3ccc(Cl)cc3)cc12	45µM*	u	-21%[57 µM]	-24%	35µM*
CCOc1cc(CNn2cnnc2)cc(Cl)c1OCC(=O)NC(C)(C)C	17%	-1%	34%	-32%	-4%
Oc1ccccc1-c1nnc(COc2ccccc2)o1	-1%	16%	59%	19%	-10%
COc1cc(OC)cc(-c2sc3ccc(OC)cc3c2C#CC(C)(C)O)c1	8%[0.501 µM]	-2%	63%	-35%	0%
COc1ccc(NC(=O)COc2ccc(S(=O)(=O)NC3CCCCC3)cc2)c(OC)c1	6%[59 µM]	-1%	39%	2%[57.1 µM]	0%
COc1ccc(/C=C2\Oc3cc(OCC(N)=O)ccc3C2=O)cc1OC	-9%	1%	37%	2%	-12%
O=CNc1cc(-c2ccsc2)cn2c(-c3ccccc3)cnc12	x	-3%	x	x	x
S=c1[nH]nc(-c2ccncc2)n1Cc1ccccc1	10µM*	21%	26%	x	7.9µM*
CCc1c(C(C)S(=O)(=O)c2ccc(C)cc2)[nH]c(=O)n1-c1ccc(C)cc1 (stereo unspecified)	8.9µM*	7%	24%	-21%	-29%
COCCOC(=O)C1=C(C)NC2=C(C(=O)CCC2)C1c1ccc(N(C)C)cc1 (stereo unspecified)	u	51%	7%	-4%	-23%
CCOc1ccc(C(=S)N2CCCC2)cc1	25%[2.33 µM]	-3%	17%	3%	-5%
Cc1cc(S(=O)(=O)NC(C)C)ccc1OCC(=O)N1CCOCC1	32%	-6%	3%	-1%	-8%
CC1CN(Cc2ccccc2Cl)CC(C)O1 (stereo unspecified)	8.9µM*	-5%	u	32µM*	4.5µM*
Cc1ccc(C(=O)C2=C(O)C(=O)N(Cc3cccnc3)C2c2ccc(Br)cc2)o1 (stereo unspecified)	u	0%	8%	-1%	-20%
Cn1c(C(=O)NCCN2CCOCC2)cc2c(=O)n(C)c3ccccc3c21	u	13%	52%	10%	-17%
SMILES	G9a inh	GLS inh	HP1b chromo inh	BAZ2B block	JMJD2A Tudor inh
Brc1cccc(CSc2nnc(-c3ccncc3)o2)c1	45µM*	-6%	58%	27%	4%
COc1ccc(NC(=O)c2ccc3nc[nH]c3c2)c(OC)c1	19%	2%	24%	u	-15%
O=C(CN1CCc2ccccc21)NCc1ccccc1Cl	71µM*	22%	-9%	-37%	u
Cc1ccc(O)c(N=Nc2ccccc2)n1	11µM*!	18%	-25%	x	u
c1ccc(COc2ccc(OCCCCN3CCCC3)cc2)cc1	22µM*	7%	u	56µM*	1.4µM*
Cc1cccc(-c2ncc(CN3CCN(CC(C)C)C(CCO)C3)cn2)c1 (stereo unspecified)	-4%[59 µM]	-13%	11%	-19%	18µM*
COc1ccc(-c2[nH]c(-c3cccc(OC)c3)nc2SCC(=O)Nc2ccc3c(c2)OCO3)cc1	10µM*	-13%	u	u	u
Cc1nc2ccccc2c(=O)n1NC(=O)/C=C/c1ccccc1	15%[59 µM]	-16%	25%	10%	-8%
CCCOc1ccc(C2/C(=C(/O)c3ccc(F)cc3)C(=O)C(=O)N2CCCN(C)C)cc1 (stereo unspecified)	40µM*	7%	18%	3%	-13%
CCN1CCN(C(=O)c2ccccc2NC(=O)c2ccc(Cl)cc2)CC1	45µM*	-8%	7%	-8%	-14%
COCCNC(=S)N1CCC(c2nc(-c3ccc(N(C)C)cc3)no2)CC1	u	46%	-33%	56µM*	u
Cc1ccc(-c2nnc(N(C)C(=O)C3CCCO3)s2)cn1 (stereo unspecified)	45µM*	-6%	40%	u	-13%
Cc1ccc2[nH]c(C)c(/C=C/c3cc[n+](C)cc3)c2c1	-100%	-8%	-18%	u	-22%
O=C(CCN1C(=O)c2ccc([N+](=O)[O-])cc2C1=O)Nc1ccc(O)cc1C(=O)O	50µM*	-21%	1%	7%	-18%
S=P(c1ccc(N2CCOCC2)cc1N1CCOCC1)(N1CCOCC1)N1CCOCC1	10µM*	-15%	u	-30%	-32%
Cc1oc(-c2nc3ccccc3n2C)cc1C(=O)c1ccccc1	10µM*	-2%	-5%	-36%	u
Cc1cc(NC(=O)CN2C(=O)c3ccccc3S2(=O)=O)no1	25µM*	-1%	27%	-16%	-13%
O=C(c1ccccc1Cl)N1CCN(c2ncccn2)CC1	x	-29%	19%	x	7%
CC(C)=CCc1c(O)cc2oc3c(CC=C(C)C)c(O)c(O)c(CC=C(C)C)c3c(=O)c2c1O	17%[12.7 µM]	6%	4%	50µM*	50µM*
O=S(=O)(Nc1ccc2c(c1)OCO2)c1ccccc1	14µM*	38%	6%	-3%	-14%
CC(Cc1c[nH]c2ccccc12)C(=O)NCc1ccco1 (stereo unspecified)	32µM*	u	u	50µM*	u
COc1cccc(C(=O)Nc2ccc(C)cc2)c1	8%[12.7 µM]	-4%	41%	3%	-6%
O=[N+]([O-])c1cc2c(c3cccnc13)COCO2	x	u	u	x	25µM*

High-throughput results as filed in PubChem BioAssay.
